Reference: PubChem BioAssay (NCATS)
Results filed as inconclusive are left out. A number with no mark means an inactive call. Active and inactive are the calls of the source. The call rests on the fitted dose curve; in most records, active means well fitted cell-killing curve with a large enough effect; inconclusive means small, poorly fitted or top-dose-only effect; inactive means no such curve, though single readings can be large or run the other way.
Potency means the concentration at half of the fitted maximal effect.

Assay: qHTS of pediatric cancer cell lines to identify multiple opportunities for drug repurposing: Primary screen for NB1643 cells (AID 1347099); further: nearly all actives have a fitted effect of over 50% in size
Settings: NB1643 neuroblastoma viability, CellTiter-Glo luminescence, 48 h; series mostly up to 46 µM; activity change, negative = cytotoxic: at the top concentration
From the text: Drug repurposing or repositioning has been offered as a strategy for drug development in oncology programs. This approach has special potential for childhood cancers and other rare or orphan diseases, where the expected return on new drug development has been a disincentive to pharmaceuticals. […] In this project we exploit the poly-pharmacology of drugs to discover new indications via phenotypic screening of a panel of 19 well-characterized cell lines derived from solid tumors seen in children and adolescents. The goal is to identify approved drugs with previously unrecognized anticancer properties that has the potential to reveal new mechanisms and biological processes involved in carcinogenesis or drug resistance. We employed a titration-based paradigm (quantitative high-throughput screening or qHTS), where all compounds were tested at multiple concentrations for their effect on cell viability. Concentration-response curves (CRCs) were derived directly from the primary screen, and both potency and efficacy values were used to identify compounds with robust bioactivity profiles. We screened the NIH Chemical Genomics Center (NCGC) Pharmaceutical Collection (NPC) and Mechanism Interrogation Plate (MIPE) small molecule collections of approved and investigational compounds against these cell lines; and measured metabolically active cells after 48 hours of compound treatment as a proxy for cell viability. […] Assay Submitter: Nathalia J. Martinez, National Center for Advancing Translational Sciences, National Institutes of Health, Rockville, MD, USA; email: natalia.martinez@nih.gov Shen, M et al. Quantitative high-throughput phenotypic screening of pediatric cancer cell lines identifies multiple opportunities for drug repurposing. Oncotarget 2017 Dec 19;9(4):4758-4772. PMID 29435139.
The cells were obtained from University of North Carolina (UNC), Pediatric Preclinical Testing Program (PPT), and Coriell Institute (CI). qHTS cell viability assay: Cells were assayed in growth media at a density of 500-1,000 cells/well. Five microliters of cells were dispensed into 1,536-well, white, solid-bottom, TC-treated plates (Greiner Bio One) using a multidrop dispenser and incubated at 37 degrees C, 5% CO2, under a humidified atmosphere for 5 hours. Twenty-three nanoliters of compounds and controls (neutral control DMSO or positive control bortezomib at final concentration of 2.3 µM) were subsequently transferred by Kalypsys pintool. For primary screens, the MIPE collection was tested at 11-point dilutions (final concentrations range from 0.78 nM to 46 µM) and the NPC collection at 8-point dilutions (final concentrations range from 0.59 nM to 46 µM). Compounds tested in follow-up screens were assayed at 11-point dilutions. Cells were incubated for 48 hours, followed by addition of 3 µL of CellTiter-Glo (Promega). After a 15 min incubation at room temperature, samples were analyzed for luminescence intensity using a ViewLux High-throughput CCD imager equipped with clear filters.
With `CN(C(=O)c1ccc(F)cc1C(F)(F)F)C1CCN(c2nnc(-c3ccnn3C)c3ccccc23)CC1` the Potency was 4.18 µM (active).
For `CC(C)(Sc1ccc(CCN(CCCCC2CCCCC2)C(=O)NC2CCCCC2)cc1)C(=O)O`, the Potency was 14.8 µM (active).
With `CCOc1ccc(Cc2cc([C@@H]3O[C@H](CO)[C@@H](O)[C@H](O)[C@@H]3O)ccc2Cl)cc1` the “activity change, negative = cytotoxic” value was -21.6%.
For `Cc1cn[nH]c1`, the “activity change, negative = cytotoxic” value was 8.2%.
For `O=c1n(CCCN2CCN(c3cccc(Cl)c3)CC2)nc2ccccn12`, the Potency was “inactive”.
In the case of `O=NN(CCCl)C(=O)NCCCl`, the Potency is reported as “inactive”.
For `Cc1cc([C@@H](C)Nc2ccccc2C(=O)O)c2nc(N3CCOCC3)cc(=O)n2c1`, the Potency was 6.05 µM (active).
With `O=C(c1cc(Cc2n[nH]c(=O)c3ccccc23)ccc1F)N1CCN(C(=O)C2CC2)CC1` the Potency was 14.8 µM (active).
In the case of `Cc1[nH]c(=O)c(C#N)cc1-c1ccc2nccn2c1`, the “activity change, negative = cytotoxic” value is reported as 14.5%.
For `CC(C)NCC(O)COc1ccc(COCCOC(C)C)cc1` (stereo not given), the Potency was “inactive”.
With `COc1ccc(C2=N[C@H](c3ccc(Cl)cc3)[C@H](c3ccc(Cl)cc3)N2C(=O)N2CCNC(=O)C2)c(OC(C)C)c1` the Potency was 2.64 µM (active).
With `Fc1ccc(Cl)cc1-c1nc(Nc2ccncc2)c2nccnc2n1` the “activity change, negative = cytotoxic” value was 73.2%.
For `CC(C)(N)C(=O)N[C@H](COCc1ccccc1)C(=O)N1CCC2(CC1)CN(S(C)(=O)=O)c1ccccc12`, the Potency was 23.5 µM (active).
With `COc1cccc2cc(-c3nc(C4CCC(C(=O)O)CC4)n4ncnc(N)c34)[nH]c12` (stereo not given) the “activity change, negative = cytotoxic” value was 123%.
In the case of `CN(C)c1ccc(Nc2nc(N)n(C(=O)c3c(F)cccc3F)n2)cc1`, the Potency is reported as 11.8 µM (active).
With `C[C@]12CCC(=O)C=C1CC[C@@H]1[C@@H]2[C@@H](O)C[C@@]2(C)[C@H]1CC[C@]2(O)C(=O)CO` the “activity change, negative = cytotoxic” value was 4.69%.
With `NS(=O)(=O)c1cc2c(cc1Cl)NC=NS2(=O)=O` the Potency was “inactive”.
For `C[C@]1(c2nc3c(C(N)=O)cccc3[nH]2)CCCN1`, the Potency was 9.35 µM (active).
With `Cc1c(CN2CCN(C(=O)C(C)C)CC2)sc2c(N3CCOCC3)nc(-c3cnc(N)nc3)nc12` the Potency was 6.62 µM (active).
For `O=C(Nc1nc2ccccc2n1CCN1CCOCC1)c1cccc([N+](=O)[O-])c1`, the Potency was 7.43 µM (active).
For `CC(C)(C)NCC(O)c1ccc(O)c(CO)c1` (stereo not given), the Potency was “inactive”.
In the case of `Cc1c(C)c2c(c(C)c1O)CCC(C)(COc1ccc(CC3SC(=O)NC3=O)cc1)O2` (stereo not given), the Potency is reported as “inactive”.
For `COc1cc2c(cc1OC)CN(CCc1ccc(NC(=O)c3cccc4c(=O)c5cccc(OC)c5[nH]c34)cc1)CC2`, the Potency was 7.43 µM (active).
With `COc1ccc([C@@H]2CC(=O)c3c(O)cc(O[C@@H]4O[C@H](CO[C@@H]5O[C@@H](C)[C@H](O)[C@@H](O)[C@@H]5O)[C@@H](O)[C@H](O)[C@@H]4O)cc3O2)cc1O` the “activity change, negative = cytotoxic” value was 1.93%.
For `Nc1ccc(S(=O)(=O)Nc2ccnn2-c2ccccc2)cc1`, the “activity change, negative = cytotoxic” value was 13.3% [at 16.1 µM].
In the case of `C1COC(NC(C2CC2)C2CC2)=N1`, the Potency is reported as “inactive”.
For `COc1cc(Nc2ncc3c(n2)-c2ccc(Cl)cc2C(c2c(F)cccc2OC)=NC3)ccc1C(=O)O`, the Potency was 13.2 µM (active).
In the case of `Cc1n[nH]c(C)c1Cc1sc2c(c1C(=O)N1C[C@H](O)CO1)c(=O)n(C)c(=O)n2CC(C)C`, the Potency is reported as 1.05 µM (active).
In the case of `C[C@H](NC(=O)Cc1cc(F)cc(F)c1)C(=O)N[C@@H]1C(=O)N(C)c2ccccc2-c2ccccc21`, the Potency is reported as 6.62 µM (active).
With `Cc1ccnc(NS(=O)(=O)c2ccc(NC(=O)Nc3ccc(S(=O)(=O)Nc4nccc(C)n4)cc3)cc2)n1` the “activity change, negative = cytotoxic” value was -23.8%.
In the case of `CC[C@H](Nc1ncnc2nc[nH]c12)c1nc2cccc(F)c2c(=O)n1-c1ccccc1`, the Potency is reported as 16.6 µM (active).
With `Cn1cnc([N+](=O)[O-])c1Sc1ncnc2nc[nH]c12` the Potency was 12.1 µM (active).
For `CCn1c(-c2nonc2N)nc2c(C#CC(C)(C)O)ncc(OC[C@H]3CCCNC3)c21`, the Potency was 18.7 µM (active).
For `CC1(C)SCCN(S(=O)(=O)c2ccc(OCC#CCO)cc2)[C@@H]1C(=O)NO`, the “activity change, negative = cytotoxic” value was -3.71%.
For `Cc1ccc(NC(=O)c2cccc(C(C)(C)C#N)c2)cc1Nc1ccc2ncn(C)c(=O)c2c1`, the Potency was 18.7 µM (active).
With `Cc1cccc(-c2nn(C(=S)Nc3ccccc3)cc2-c2ccnc3ccccc23)n1` the “activity change, negative = cytotoxic” value was 23.9%.
For `C[C@@H]1CN(Cc2ccc(F)cc2)[C@@H](C)CN1C(=O)c1cc2c(C(=O)C(=O)N(C)C)cn(C)c2cc1Cl`, the Potency was 2.64 µM (active).
With `COc1ccccc1-c1cccc(-c2c(O)c3cc(C#N)c(Cl)cc3[nH]c2=O)c1` the “activity change, negative = cytotoxic” value was -9.46% [at 92.7 µM].
With `Clc1cccc(Cl)c1NC1=NCCN1` the Potency was “inactive”.
In the case of `O=C(C=Cc1ccc(/C=C/C(=O)Nc2ccc(C3=NCCN3)cc2)cc1)Nc1ccc(C2=NCCN2)cc1`, the “activity change, negative = cytotoxic” value is reported as -19.5%.
